From PubChem BioAssay (EPA / NIEHS) come the findings set out here.

SMILES strings stand for the structures. Inconclusive results are not listed. A structure can be active in one record and inactive in another. Active and inactive are the calls of the source. How the source made its calls, unless noted: active means hit-call score of the fitted dose curve at least 0.9, where 1 is the maximum; inconclusive means response in the unintended direction; inactive means score below 0.9.

A word on the AC50: it is the concentration giving half of the maximal activity seen.

Read-out in assay [1]: solute carrier (SLCO1B1), SLCO1B1 (gene 10599)
The assay is described as follows: LTEA_HepaRG_SLCO1B1: Life Technologies and Expression Analysis (LTEA) Assay for solute carrier (SLCO1B1) using HepaRG (AID 2283530; active means hit-call score of the fitted dose curve at least 0.9, where 1 is the maximum; inactive means score below 0.9). Particulars: mRNA level, 48 h; actives raise or lower the signal. The essentials:
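Differentiated human HepaRG cells, plated 48 h, switched to serum-free induction medium and exposed in duplicate for 48 h to 8 half-log concentrations (top 100 uM) in 0.5% DMSO. SLCO1B1 mRNA by TaqMan qRT-PCR, normalized to ACTB/GAPDH/POLR2A.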

Read-out in assay [2]: sulfotransferase 2A1 (SULT2A1), SULT2A1 (gene 6822)
The assay is described as follows: LTEA_HepaRG_SULT2A1: Life Technologies and Expression Analysis (LTEA) Assay for sulfotransferase 2A1 (SULT2A1) using HepaRG (AID 2283531; active means hit-call score of the fitted dose curve at least 0.9, where 1 is the maximum; inactive means score below 0.9). The settings on record: mRNA level, 48 h; actives raise or lower the signal. The essentials: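 Differentiated human HepaRG cells in serum-free induction medium were exposed for 48 h to eight half-log concentrations (top 100 uM, 0.5% DMSO). SULT2A1 mRNA was measured by qRT-PCR, normalized to ACTB, GAPDH and POLR2A, and fitted bidirectionally against DMSO.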

Read-out in assay [3]: Transforming Growth Factor (TGFA), TGFA (gene 7039)
The assay is described as follows: LTEA_HepaRG_TGFA: Life Technologies and Expression Analysis (LTEA) Assay for Transforming Growth Factor (TGFA) using HepaRG (AID 2283532; active means hit-call score of the fitted dose curve at least 0.9, where 1 is the maximum; inactive means score below 0.9). The settings on record: mRNA level, 48 h; actives raise or lower the signal. The method, boiled down: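 Differentiated HepaRG cells exposed 48 hours in serum-free induction medium, 0.5% DMSO vehicle, 8-point half-log series from 100 uM, in duplicate. TGFA mRNA by TaqMan qRT-PCR, normalised to ACTB, GAPDH, POLR2A; bidirectional fit versus DMSO.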

Read-out in assay [4]: Transforming Growth Factor (TGFB1), TGFB1 (gene 7040)
The assay is described as follows: LTEA_HepaRG_TGFB1: Life Technologies and Expression Analysis (LTEA) Assay for Transforming Growth Factor (TGFB1) Transporter using HepaRG (AID 2283533; active means hit-call score of the fitted dose curve at least 0.9, where 1 is the maximum; inactive means score below 0.9). The settings on record: mRNA level, 48 h; actives raise or lower the signal. The essentials: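 Differentiated human HepaRG cells in serum-free induction medium were exposed in duplicate for 48 h to eight concentrations (top 100 uM, half-log steps, 0.5% DMSO). TGFB1 mRNA was quantified by qRT-PCR, normalized to ACTB, GAPDH, POLR2A, and fitted bidirectionally against DMSO.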

Read-out in another assay: TIMP1, TIMP1 (gene 7076)
Kind of assay: LTEA_HepaRG_TIMP1: Life Technologies and Expression Analysis (LTEA) Assay for TIMP1 using HepaRG (AID 2283534; active means hit-call score of the fitted dose curve at least 0.9, where 1 is the maximum; inactive means score below 0.9;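 further: TaqMan qRT-PCR signal normalized to ACTB GAPDH and POLR2A housekeeping genes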). Particulars: mRNA level, 48 h; actives raise or lower the signal. The essentials:
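Differentiated human HepaRG cells in serum-free induction medium were exposed 48 h to chemicals (8 half-log concentrations, top 100 uM, 0.5% DMSO). TIMP1 mRNA was quantified by TaqMan qRT-PCR, normalized to ACTB/GAPDH/POLR2A; bidirectional fit versus DMSO.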

Read-out in assay [5]: Tumor necrosis factor receptor 1 (TNFRSF1A), TNFRSF1A (gene 7132)
The assay is described as follows: LTEA_HepaRG_TNFRSF1A: Life Technologies and Expression Analysis (LTEA) Assay for Tumor necrosis factor receptor 1 (TNFRSF1A) using HepaRG (AID 2283535; active means hit-call score of the fitted dose curve at least 0.9, where 1 is the maximum; inactive means score below 0.9). The settings on record: mRNA level, 48 h; actives raise or lower the signal. The essentials: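 Differentiated human HepaRG cells were exposed in duplicate for 48 h in serum-free induction medium to eight concentrations (top 100 uM, half-log steps, 0.5% DMSO). TNFRSF1A mRNA was quantified by qRT-PCR, normalized to ACTB, GAPDH and POLR2A, then fitted bidirectionally against DMSO.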

Read-out in assay [6]: Thyroid Hormone Responsive (THRSP), THRSP (gene 7069)
The assay is described as follows: LTEA_HepaRG_THRSP: Life Technologies and Expression Analysis (LTEA) Assay for Thyroid Hormone Responsive (THRSP) using HepaRG (AID 2283536; active means hit-call score of the fitted dose curve at least 0.9, where 1 is the maximum; inactive means score below 0.9). The settings on record: mRNA level, 48 h; actives raise or lower the signal. The method, boiled down: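 Differentiated HepaRG cells treated 48 h in serum-free induction medium with 8 half-log concentrations up to 100 uM (0.5% DMSO), duplicates. THRSP mRNA by TaqMan qRT-PCR normalised to ACTB, GAPDH, POLR2A; bidirectional fit versus DMSO.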

Read-out in assay [7]: Cellular tumor antigen p53 (Homo sapiens) (UniProt P04637)
The assay is described as follows: LTEA_HepaRG_TP53: Life Technologies and Expression Analysis (LTEA) Assay for Tumor Protein P53 (TP53) using HepaRG (AID 2283537; active means hit-call score of the fitted dose curve at least 0.9, where 1 is the maximum; inactive means score below 0.9). Particulars: mRNA level, 48 h; actives raise or lower the signal. The essentials: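 Read-out is TP53 transcript level by microfluidic qRT-PCR, normalised to three housekeeping genes and fitted bidirectionally against DMSO. Human HepaRG cells received compounds for 48 h, highest concentration 100 uM.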

Read-out in assay [8]: UDP glucuronosyltransferase (UGT1A1), UGT1A1 (gene 54658)
Kind of assay: LTEA_HepaRG_UGT1A1: Life Technologies and Expression Analysis (LTEA) Assay for UDP glucuronosyltransferase (UGT1A1) using HepaRG (AID 2283538; active means hit-call score of the fitted dose curve at least 0.9, where 1 is the maximum; inactive means score below 0.9). Particulars: mRNA level, 48 h; actives raise or lower the signal. The essentials: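 HepaRG cells, 0.5% DMSO vehicle, 48 h exposure in serum-free induction medium to 8-point half-log series topping at 100 uM, in duplicate. UGT1A1 mRNA by Fluidigm qRT-PCR, normalized to ACTB/GAPDH/POLR2A; bidirectional fit versus DMSO.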

Read-out in assay [9]: X-box binding protein 1 (XBP1), XBP1 (gene 7494)
The assay is described as follows: LTEA_HepaRG_XBP1: Life Technologies and Expression Analysis (LTEA) Assay for X-box binding protein 1 (XBP1) using HepaRG (AID 2283540; active means hit-call score of the fitted dose curve at least 0.9, where 1 is the maximum; inactive means score below 0.9). Particulars: mRNA level, 48 h; actives raise or lower the signal. The method, boiled down:
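Differentiated human HepaRG cells in serum-free induction medium were exposed in duplicate for 48 h to eight half-log concentrations up to 100 uM in 0.5% DMSO. XBP1 mRNA was quantified by qRT-PCR, normalised to ACTB, GAPDH and POLR2A, with bidirectional fitting against DMSO.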

Assay [10] can be described thus: LTEA_HepaRG_LDH_cytotoxicity: Cytotoxicity Assessment in the Life Technologies and Expression Analysis (LTEA) Assay (AID 2283563).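 On AC50: LDH activity released into spent culture medium as a marker of cell death.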 The essentials: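 Differentiated human HepaRG cells, plated 48 h beforehand, were switched to serum-free induction medium and exposed for 48 h to eight half-log concentrations (top 100 uM) in 0.5% DMSO. LDH was measured in spent medium; activity was fitted relative to DMSO vehicle.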

The target of assay [11] is Cellular tumor antigen p53 (Homo sapiens) (UniProt P04637). Kind of assay: TOX21_p53_BLA_p2_ratio: Tox21 HCT-116 p53 Agonism Beta-lactamase Assay, Ratio, Phase 2 (AID 2283592). The method, boiled down:
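HCT116 cells carrying a p53-responsive beta-lactamase reporter were plated, incubated 5 h at 37C, then dosed with compounds in DMSO (217-fold dilution) for 16 h. CCF4-AM substrate was added for 2 h at room temperature; the 460/530 nm emission ratio gave gain-of-signal activity relative to DMSO.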

A short description of assay [12]: TOX21_p53_BLA_p3_viability: Viability Assessment in the Tox21 HCT-116 p53 Agonism Beta-lactamase Assay, Phase 3 (AID 2283593).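 Further: cells exposed to compound for 16 h before reading.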 The method, boiled down:
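HCT116 cells, 4000/well, dosed 5 h after plating by pin transfer (217-fold dilution from DMSO stock) and incubated 16 h at 37C, 5% CO2. Viability read as ATP luminescence with CellTiter-Glo after 30 min at room temperature.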

The target of assay [13] is Cellular tumor antigen p53 (Homo sapiens) (UniProt P04637). The assay is described as follows: TOX21_p53_BLA_p3_ratio: Tox21 HCT-116 p53 Agonism Beta-lactamase Assay, Ratio, Phase 3 (AID 2283596). The essentials: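 HCT116 p53-bla cells (4000/well) given compound in DMSO (217-fold dilution) after 5 h, incubated 16 h at 37C. CCF4-AM substrate 2 h at room temperature; 460/530 nm emission ratio, gain fitted against DMSO.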

Assay [14] is described as follows: TOX21_p53_BLA_p4_viability: Viability Assessment in the Tox21 HCT-116 p53 Agonism Beta-lactamase Assay, Phase 4 (AID 2283597).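 Further: hits lower the luminescence signal meaning cytotoxicity.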 The essentials:
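HCT116 p53-bla cells (4000/well) rested 5 h at 37C, then received compounds in DMSO (217-fold dilution) for 16 h at 37C, 5% CO2. CellTiter-Glo was added after the CCF4-AM read, and luminescence was read after 30 min at room temperature.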

For assay [15], the target named is Cellular tumor antigen p53 (Homo sapiens) (UniProt P04637). Kind of assay: TOX21_p53_BLA_p5_ratio: Tox21 HCT-116 p53 Agonism Beta-lactamase Assay, Ratio, Phase 5 (AID 2283599). The method, boiled down:
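HCT-116 p53-bla cells (4000/well) plated 5 h, dosed with compound (217-fold DMSO dilution) for 16 h at 37 C; CCF4-AM substrate 2 h at room temperature. Activity is the 460/530 nm emission ratio (405 nm excitation), fitted in gain-of-signal direction versus DMSO.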

A short description of assay [16]: TOX21_p53_BLA_p5_viability: Viability Assessment in the Tox21 HCT-116 p53 Agonism Beta-lactamase Assay, Phase 5 (AID 2283600). The method, boiled down: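 Cells were plated at 4000/well, rested 5 h at 37C, then given compounds in DMSO (217-fold dilution) for 16 h at 37C, 5% CO2. Following the CCF4-AM beta-lactamase read, CellTiter-Glo was added and luminescence was read after 30 min at room temperature.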

Assay [17] deals with Cellular tumor antigen p53 (Homo sapiens) (UniProt P04637). The assay is described as follows: TOX21_p53_BLA_p4_ratio: Tox21 HCT-116 p53 Agonism Beta-lactamase Assay, Ratio, Phase 4 (AID 2283601). The method, boiled down: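 HCT-116 p53 beta-lactamase reporter cells (4000/well) preincubated 5 h, then compound (217-fold dilution of DMSO stock) for 16 h at 37C. CCF4-AM substrate added 2 h at room temperature; 460/530 nm emission ratio fitted upward versus DMSO.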

Read-out in assay [18]: UDP glucuronosyltransferase (UGT1A6), UGT1A6 (gene 54578)
Kind of assay: LTEA_HepaRG_UGT1A6: Life Technologies and Expression Analysis (LTEA) Assay for UDP glucuronosyltransferase (UGT1A6) using HepaRG (AID 2283539; active means hit-call score of the fitted dose curve at least 0.9, where 1 is the maximum; inactive means score below 0.9). The settings on record: mRNA level, 48 h; actives raise or lower the signal. The essentials:
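Human HepaRG cells were dosed for 48 h in serum-free induction medium with 0.5% DMSO vehicle, eight-point half-log series from 100 uM, in duplicate. UGT1A6 mRNA was measured by qRT-PCR, normalized to ACTB, GAPDH, POLR2A, and fitted bidirectionally against DMSO.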

A short description of assay [19]: ATG_XTT_Cytotoxicity: Cytotoxicity Assessment in the Attagene TRANS-FACTORIAL HepG2 Assay (AID 2283584). The method, boiled down: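 HepG2 human liver cells, transiently transfected with multiple GAL4-UAS reporter units, were dosed and read at 24 h by XTT as cell number. Loss of signal was fitted relative to DMSO negative control baseline.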

Cellular tumor antigen p53 (Homo sapiens), sequence (P04637 whole entry, looked up): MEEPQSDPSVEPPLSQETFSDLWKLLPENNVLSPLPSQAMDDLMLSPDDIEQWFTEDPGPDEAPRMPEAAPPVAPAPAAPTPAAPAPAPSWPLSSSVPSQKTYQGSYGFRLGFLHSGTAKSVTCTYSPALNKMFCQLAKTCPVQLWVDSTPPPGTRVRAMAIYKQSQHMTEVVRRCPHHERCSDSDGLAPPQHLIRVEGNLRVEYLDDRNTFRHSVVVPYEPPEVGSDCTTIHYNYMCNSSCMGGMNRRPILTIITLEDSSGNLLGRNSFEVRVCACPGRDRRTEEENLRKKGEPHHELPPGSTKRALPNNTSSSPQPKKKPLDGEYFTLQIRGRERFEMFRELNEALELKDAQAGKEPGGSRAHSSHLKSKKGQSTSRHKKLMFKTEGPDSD

With `CN1CSC(=S)N(C)C1`, the outcome in assay [1] is “inactive”; in [2], “inactive”; in assay [3], “inactive”; in assay [4] it was “inactive”; with TIMP1, TIMP1 (gene 7076), “inactive”; in assay [5] it was “inactive”. Also, the compound was called inactive in assay [6], in assay [7], in [8], in assay [9], in [10] and in assay [11]. Further, the compound was called inactive in assay [12], in assay [13], in [14], in assay [15], in assay [16] and in [17].

`CCCN(CCOc1c(Cl)cc(Cl)cc1Cl)C(=O)n1ccnc1`: the AC50 is 64.2 µM (active) in assay [1]; 34.9 µM (active) in assay [2]; 50 µM (active) in assay [3]; 27.6 µM (active) in [4]; 3.79 µM (active) in assay [6]; 17.6 µM (active) in assay [7]. Moreover, the AC50 was 73.7 µM (active) in [8]; 72.5 µM (active) in [18]; 78.8 µM (active) in [9]; 36 µM (active) in [10]; 86.1 µM (active) in assay [11]; 75 µM (active) in assay [13]. The values for the AC50 in assay [15] and in assay [17] were 75.3 µM (active) and 74.6 µM (active), respectively. Also, the outcome was “inactive” in the assay with TIMP1, TIMP1 (gene 7076); “inactive” in assay [5]; “inactive” in assay [19]; “inactive” in assay [12]; “inactive” in [13]; “inactive” in [14]. Also, the result in assay [15], in [16] and in assay [17] was inactive.
